A short description of assay [1]: antimalarial activity against Dd2 strain (AID 2302;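 active = growth inhibition above 50% at the single 2 µM test dose, taken to imply half-maximal potency below 2 µM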;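 also: 0% = DMSO untreated growth and 100% = chloroquine plus artemisinin killed control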). Particulars: P. falciparum Dd2 in RBCs, LDH growth readout, 72 h; at 2 µM; active compounds read high.
Assay [2] in a line: human hepatoma cell viability loss – ATP luminescence, cytotoxicity control for P. falciparum antimalarial project, primary screen (AID 2303;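 active = inhibition above 50%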;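 also: 0% = DMSO wells and 100% = digitonin-killed cells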). Particulars: HepG2 viability, 24-48 h, at 10 µM, active compounds read high.
Assay [3] deals with L-lactate dehydrogenase (Plasmodium falciparum (isolate CDC / Honduras)) (UniProt Q27743). Description: PfLDH activity inhibition – cell lysate, 3D7 strain, counter-screen for P. falciparum growth inhibition project (AID 2304).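 Also: 0% = vehicle and 100% = reference inhibitor.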 The note with it: P. falciparum 3D7 crude extract, LDH APAD/NBT absorbance; at 2 µM; active compounds read high. For orientation: Counterscreens check selectivity or assay interference.
Sequence of L-lactate dehydrogenase (Plasmodium falciparum (isolate CDC / Honduras)) (Q27743 whole entry, looked up): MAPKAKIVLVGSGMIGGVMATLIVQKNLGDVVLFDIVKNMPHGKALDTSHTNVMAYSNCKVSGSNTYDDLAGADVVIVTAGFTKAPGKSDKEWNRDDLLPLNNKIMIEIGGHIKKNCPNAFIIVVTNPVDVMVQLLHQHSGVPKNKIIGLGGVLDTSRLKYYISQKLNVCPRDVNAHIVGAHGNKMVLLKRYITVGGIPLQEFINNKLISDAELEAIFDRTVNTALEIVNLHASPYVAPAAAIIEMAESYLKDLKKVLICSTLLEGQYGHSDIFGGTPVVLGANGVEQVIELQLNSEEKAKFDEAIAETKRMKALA

Assay [4] in a line: inhibition of 3D7 malaria parasite growth – strain 3D7 (AID 2306).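 Also: 0% = DMSO wells and 100% = chloroquine plus artemisinin control wells.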 The note with it: P. falciparum 3D7 erythrocytic growth, LDH absorbance, 72 h; at 2 µM; active compounds read high.
Assay [5] has as its target Calcium-dependent protein kinase 1 (Plasmodium falciparum (isolate 3D7)) (UniProt P62344). Description: PfCDPK1 kinase inhibitors, biochemical, TCAMS library (AID 1159585; cut-off not given, nearly all actives have IC50 up to about 0.98 µM;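 also: inhibitors leave more ATP so luminescence rises with inhibition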). The note with it: recombinant PfCDPK1, Kinase-Glo ATP depletion luminescence. (In general: Kinase-Glo measures the ATP left after a reaction by luminescence.)
Assay [6] deals with Plasmodium falciparum protein kinase 6 (PK6, PF3D7_1337100) (UniProt Q8IDW1). As to the kind of experiment: PfPK6 kinase inhibitors, biochemical, TCAMS library (AID 1159586). The note with it: recombinant PfPK6, Kinase-Glo ATP depletion luminescence.
Sequence of Plasmodium falciparum protein kinase 6 (PK6, PF3D7_1337100) (Q8IDW1 1-305): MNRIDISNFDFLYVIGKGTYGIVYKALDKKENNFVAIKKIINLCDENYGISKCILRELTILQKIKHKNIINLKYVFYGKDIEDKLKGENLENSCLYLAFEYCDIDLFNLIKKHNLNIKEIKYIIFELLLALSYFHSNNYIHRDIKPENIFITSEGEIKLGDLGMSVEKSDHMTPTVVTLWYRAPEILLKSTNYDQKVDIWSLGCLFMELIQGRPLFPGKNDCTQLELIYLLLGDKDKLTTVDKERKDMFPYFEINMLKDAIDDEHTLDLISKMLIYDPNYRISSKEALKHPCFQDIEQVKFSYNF
Assay [7] deals with Protein kinase 7 (PK7), Plasmodium falciparum 3D7 (PF3D7_0213400) (UniProt Q7YTF7). As to the kind of experiment: inhibition of Plasmodium PK7 catalytic activity – biochemical, TCAMS antimalarial set, Kinase-Glo luminescence (AID 1159587). Particulars: recombinant PfPK7, Kinase-Glo ATP depletion luminescence.
Sequence of Protein kinase 7 (PK7), Plasmodium falciparum 3D7 (PF3D7_0213400) (Q7YTF7 1-343): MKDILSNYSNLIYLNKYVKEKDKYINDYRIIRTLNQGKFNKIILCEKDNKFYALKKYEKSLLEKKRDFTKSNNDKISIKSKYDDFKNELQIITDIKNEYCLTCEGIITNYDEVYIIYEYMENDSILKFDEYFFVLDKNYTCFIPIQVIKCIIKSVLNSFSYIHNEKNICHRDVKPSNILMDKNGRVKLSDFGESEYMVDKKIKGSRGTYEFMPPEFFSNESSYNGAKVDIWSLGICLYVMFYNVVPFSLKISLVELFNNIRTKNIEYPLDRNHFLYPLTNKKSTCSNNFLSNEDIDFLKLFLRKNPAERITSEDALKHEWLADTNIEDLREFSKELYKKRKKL
Assay [8] concerns the target Calcium-dependent protein kinase 4 (Plasmodium falciparum (isolate 3D7)) (UniProt Q8IBS5). As to the kind of experiment: PfCDPK4 kinase inhibitors, biochemical, TCAMS library (AID 1159588; cut-off not given, nearly all actives have IC50 up to about 0.91 µM). The note with it: recombinant PfCDPK4, Kinase-Glo ATP depletion luminescence.

The values that follow come from PubChem BioAssay.

Values joined by “and” are separate entries in the source; they are usually repeats but may differ in a detail not shown here. Identical values can stand only once. Values without a mark were called inactive. For some of these results: Measured potencies and affinities stand elsewhere. Active and inactive are the calls of the source. Unless noted, no rule for the calls is given here.

As a reminder, the inhibition is the relative decrease from the control value, in per cent.

Sequence of Calcium-dependent protein kinase 1 (Plasmodium falciparum (isolate 3D7)) (P62344 whole entry, looked up): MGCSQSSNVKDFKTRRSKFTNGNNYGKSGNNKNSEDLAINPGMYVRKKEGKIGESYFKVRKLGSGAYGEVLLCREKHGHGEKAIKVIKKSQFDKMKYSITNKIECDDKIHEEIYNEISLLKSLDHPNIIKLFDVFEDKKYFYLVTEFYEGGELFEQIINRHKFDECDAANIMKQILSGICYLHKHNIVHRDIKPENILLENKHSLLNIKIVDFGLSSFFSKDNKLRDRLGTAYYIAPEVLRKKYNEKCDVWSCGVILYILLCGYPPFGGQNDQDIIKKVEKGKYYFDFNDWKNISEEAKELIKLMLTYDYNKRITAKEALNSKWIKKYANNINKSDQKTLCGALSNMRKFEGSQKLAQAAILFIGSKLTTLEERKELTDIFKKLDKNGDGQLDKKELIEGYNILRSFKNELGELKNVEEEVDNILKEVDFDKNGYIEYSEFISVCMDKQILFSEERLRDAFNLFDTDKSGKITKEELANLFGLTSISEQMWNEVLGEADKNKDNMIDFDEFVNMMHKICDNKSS
Sequence of Calcium-dependent protein kinase 4 (Plasmodium falciparum (isolate 3D7)) (Q8IBS5 whole entry, looked up): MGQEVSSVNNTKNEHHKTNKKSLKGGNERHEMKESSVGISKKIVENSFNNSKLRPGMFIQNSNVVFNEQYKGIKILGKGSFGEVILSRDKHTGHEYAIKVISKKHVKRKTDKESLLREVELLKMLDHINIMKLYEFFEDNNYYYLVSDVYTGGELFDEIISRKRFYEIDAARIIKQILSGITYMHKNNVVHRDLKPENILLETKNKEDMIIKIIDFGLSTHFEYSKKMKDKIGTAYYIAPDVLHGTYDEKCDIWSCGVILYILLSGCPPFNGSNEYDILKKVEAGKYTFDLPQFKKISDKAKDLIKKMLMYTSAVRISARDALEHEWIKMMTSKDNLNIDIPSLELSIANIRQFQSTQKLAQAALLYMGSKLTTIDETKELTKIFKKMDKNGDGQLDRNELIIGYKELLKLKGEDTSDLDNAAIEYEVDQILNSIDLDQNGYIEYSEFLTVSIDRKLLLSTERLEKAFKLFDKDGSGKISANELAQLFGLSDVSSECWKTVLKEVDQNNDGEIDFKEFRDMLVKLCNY

For the compound `COc1ccc(CC(C)NCC(O)c2cccc(C(F)(F)F)c2)cc1` (centres undefined), the growth inhibition in assay [1] was 94% (active); in assay [4], 98% (active). In addition, the inhibition is -7% in assay [2] and 3% in assay [3]. Besides, the result in assay [5], in assay [6], in assay [7] and in assay [8] was inactive.
For the compound `COc1cccc(CCNC(C)Cc2ccc(OCCCCOc3ccccc3)cc2)c1` (centres undefined), the figures for the growth inhibition in assay [1] and in assay [4] were 90% (active) and 97% (active), respectively. Further, the inhibition is 100% (active) in assay [2] and 5% in assay [3]. For the same compound, the outcome in assay [5], in assay [6], in assay [7] and in assay [8] was inactive.
`CC[C@H]1CN2CC[C@@H]1C[C@H]2[C@H](O)c1cc(N2CCC(CO)CC2)nc2ccc(OC)cc12`: the growth inhibition in assay [1] and in assay [4] was 99% (active) throughout. The inhibition was 4% in assay [2] and -1% in assay [3]. The result in assay [5], in assay [6], in assay [7] and in assay [8] was inactive.
Consider `COc1ccc(CCNCc2ccc3c(C)cc(N)nc3c2)cc1`, for which the growth inhibition was 69% (active) in assay [1] and 101% (active) in assay [4]. Besides, the inhibition in assay [2] was 12%; in assay [3], 0%. In addition, the result in assay [5], in assay [6], in assay [7] and in assay [8] was inactive.
For `CN1CCC(N(C)c2nccc(N3CCN(Cc4cncn4Cc4ccccc4)CC3)n2)CC1`, the growth inhibition in assay [1] and in assay [4] was 100% (active) each time. Moreover, the results for the inhibition in assay [2] and in assay [3] were 15% and 3%, respectively. Moreover, the outcome in assay [5], in assay [6], in assay [7] and in assay [8] was inactive.
With `O=C(c1cccs1)N(Cc1cccc(-c2ccc(CNC3CCCC3)cc2)c1)C1CCN(Cc2ccccc2)CC1`, the growth inhibition in assay [1] is 74% (active); in assay [4], 90% (active). The inhibition in assay [2] was 20%; in assay [3], 0%. Also, the outcome in assay [5], in assay [6], in assay [7] and in assay [8] was inactive.
As to `O=C(/C=C/c1cc(C(F)(F)F)ccc1F)NC1CCC(CN2CCC(c3c[nH]c4ccccc34)CC2)CC1` (centres undefined), the growth inhibition in assay [1] was 66% (active); in assay [4], 101% (active). The inhibition in assay [2] is 5%; in assay [3], -5%. The result in assay [5], in assay [6], in assay [7] and in assay [8] was inactive.
For the compound `C#CCN1CCC2=C(C1)c1c(O)cc(C(C)C(C)CCc3ccc(F)cc3)cc1OC2(C)C` (centres undefined), the growth inhibition in assay [1] was 99% (active); in assay [4] it was 100% (active). In addition, the inhibition was 10% in assay [2] and 3% in assay [3]. In addition, the result in assay [5], in assay [6], in assay [7] and in assay [8] was inactive.
For the compound `COC(=O)c1ccc(CC(C)NCC(O)c2cc(Cl)c(N)c(Cl)c2)cc1` (centres undefined), the growth inhibition in assay [1] was 66% (active); in assay [4] it was 91% (active). The inhibition is -2% in assay [2] and -7% in assay [3]. Also, the outcome in assay [5], in assay [6], in assay [7] and in assay [8] was inactive.
On to `CCOC(=O)c1c(C)n(C2CCCCCC2)c2cc(Br)c(O)cc12`, for which the growth inhibition was 45% in assay [1] and 87% (active) in assay [4]. Moreover, the inhibition in assay [2] and in assay [3] was -1% each time. The outcome in assay [5], in assay [6], in assay [7] and in assay [8] was inactive.
Consider `O=C(/C=C/c1cc(F)c(F)cc1F)N1CCC(CN2CCC(c3c[nH]c4ccccc34)CC2)CC1`, for which the results for the growth inhibition in assay [1] and in assay [4] were 3% and 93% (active), respectively. The inhibition is 26% in assay [2] and 1% in assay [3]. Also, the outcome in assay [5], in assay [6], in assay [7] and in assay [8] was inactive.
Consider `O=C(c1cc(C(=O)NCc2ccc(Cl)cc2)c(=O)n(Cc2ccc(Cl)cc2)c1)c1cc(Cl)ccc1O`, for which the growth inhibition in assay [1] is 4%; in assay [4], 80% (active). For the same compound, the figures for the inhibition in assay [2] and in assay [3] were 6% and -1%, respectively. Moreover, the result in assay [5], in assay [6], in assay [7] and in assay [8] was inactive.
As for `Cn1c(C2C[C@H]3CC[C@H](C2)N3CC2CCC(NC(=O)/C=C/c3ccc(Cl)c(Cl)c3)CC2)nc2ccccc21` (some centres undefined), the growth inhibition in assay [1] is 51% (active); in assay [4], 100% (active). Also, the figures for the inhibition in assay [2] and in assay [3] were 50% (active) and 4%, respectively. The outcome in assay [5], in assay [6], in assay [7] and in assay [8] was inactive.
With `CCOC(=O)c1c(C)n(C2CCCCC2)c2cc(Br)c(O)cc12`, the growth inhibition is 71% (active) in assay [1] and 98% (active) in assay [4]. For the same compound, the values for the inhibition in assay [2] and in assay [3] were 1% and -3%, respectively. Also, the result in assay [5], in assay [6], in assay [7] and in assay [8] was inactive.
As for `CC(=O)Nc1ccc(CN2CCC(N(C)c3cc(NC(=O)c4ccc(F)cc4)ccn3)CC2)cc1`, the growth inhibition was 5% in assay [1] and 95% (active) in assay [4]. Also, the inhibition in assay [2] is 0%; in assay [3] it was -1%. For the same compound, the result in assay [5], in assay [6], in assay [7] and in assay [8] was inactive.
Regarding `CN(c1ccc(NC(=O)CCOc2ccccc2)cc1)C1CCN(Cc2cccc(O)c2)CC1`, the growth inhibition was -1% in assay [1] and 89% (active) in assay [4]. For the same compound, the inhibition in assay [2] was 18%; in assay [3], 3%. The outcome in assay [5], in assay [6], in assay [7] and in assay [8] was inactive.
On to `CC[C@H]1CN2CC[C@@H]1C[C@@H]2[C@@H](O)c1cc(-c2ccc(F)cc2)nc2ccc(OC)cc12`, for which the growth inhibition in assay [1] is 64% (active); in assay [4], 98% (active). The values for the inhibition in assay [2] and in assay [3] were 18% and -4%, respectively. Also, the result in assay [5], in assay [6], in assay [7] and in assay [8] was inactive.
Regarding `COC(=O)/C=C/c1ccc(CC(C)NCC(O)c2cccc(Cl)c2)cc1` (centres undefined), the growth inhibition is 73% (active) in assay [1] and 99% (active) in assay [4]. The inhibition is 2% in assay [2] and 5% in assay [3]. Also, the outcome in assay [5], in assay [6], in assay [7] and in assay [8] was inactive.
Turning to `CN(Cc1ccccc1)C1CCN(CCc2c[nH]c3ccc(F)cc23)CC1`, the growth inhibition in assay [1] is 91% (active); in assay [4], 100% (active). The inhibition in assay [2] is 28%; in assay [3], 5%. Also, the result in assay [5], in assay [6], in assay [7] and in assay [8] was inactive.
For `C[C@H](Cc1ccc(OCCCCCCOc2ccccc2)cc1)NC[C@@H](O)c1cc(Br)no1`, the growth inhibition is 70% (active) in assay [1] and 94% (active) in assay [4]. Moreover, the inhibition in assay [2] is 21%; in assay [3], 5%. Moreover, the result in assay [5], in assay [6], in assay [7] and in assay [8] was inactive.
In the case of `Cc1ccccc1CNCC(O)c1cccc(C(F)(F)F)c1` (centres undefined), the growth inhibition in assay [1] was 77% (active); in assay [4] it was 99% (active). The results for the inhibition in assay [2] and in assay [3] were 5% and -4%, respectively. The result in assay [5], in assay [6], in assay [7] and in assay [8] was inactive.
Take `CC1=C(C(=O)NC2CCC(CN3CCC(c4c[nH]c5ccccc45)CC3)CC2)Cc2ccccc21` (centres undefined): the growth inhibition in assay [1] was 24% and 15%; in assay [4] it was 97% (active) and 99% (active). For the same compound, the inhibition in assay [2] is 41% and 37%; in assay [3], 6% and 7%. Also, the outcome in assay [5], in assay [6], in assay [7] and in assay [8] was inactive.
For the compound `Oc1ccccc1CNCC(O)c1cccc(C(F)(F)F)c1` (centres undefined), the growth inhibition in assay [1] is 97% (active); in assay [4], 100% (active). Moreover, the results for the inhibition in assay [2] and in assay [3] were 1% and 0%, respectively. Further, the result in assay [5], in assay [6], in assay [7] and in assay [8] was inactive.
